Screens (PubChem)
LDHA block: qHTS assay for inhibitors of human lactate dehydrogenase; purified LDHA, NADH/diaphorase-resazurin fluorescence; hits give low values; actives 0.15% (n = 480,000); L-lactate dehydrogenase A chain (Homo sapiens), P00338; activity change, % (values are at about 110 or 230 µM); in the data active = activity change below about -30%; inconclusive = mostly about -25% to -30%
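LDH5 2 nM; NADH 0.06 mM, pyruvate 0.2 mM; 200 mM Tris pH 7.4, EDTA, Tween-20; 5 min RT. Detection: diaphorase 0.133 mg/mL + resazurin 37 µM, fluorescence ex540/em590 at 0 and 20 min; normalized to enzyme-free and DMSO wells.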
PTHR1 ag: qHTS for PTHR1 Agonists: Primary Screen; Parathyroid hormone/parathyroid hormone-related peptide receptor (Homo sapiens), Q03431; HEK293 GP2 PTHR1 cells, GloSensor cAMP luminescence, 1 h; Potency, µM (top dose mostly 115 µM), usual class: activators; actives 0.075% (n = 410,000); AID 743266, 2014; also: nearly all actives have a fitted effect of over 55% in size
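HEK-293-derived GP2 cells expressing PTHR1 and a GloSensor cAMP reporter, 3,000/well, plated overnight, given luciferin plus IBMX (each 0.5 mM as added) for 1 h at 37 °C, then compound for 1 h at 37 °C. Luminescence was read after 15 min at room temperature.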
mIDH1 inhibitor: qHTS for Inhibitors of mutant isocitrate dehydrogenase 1 (IDH1): qHTS; Isocitrate dehydrogenase [NADP] cytoplasmic (Homo sapiens), O75874; actives 0.093% (n = 390,000); Potency, µM (top dose mostly 76.6 µM), hits mostly inhibitors; AID 602179, 2012; IDH1-R132H enzyme, NADPH consumption, diaphorase/resazurin fluorescence; also: nearly all actives have a fitted effect of over 65% in size
Target sequence (O75874 whole entry R132H, stated change not applied): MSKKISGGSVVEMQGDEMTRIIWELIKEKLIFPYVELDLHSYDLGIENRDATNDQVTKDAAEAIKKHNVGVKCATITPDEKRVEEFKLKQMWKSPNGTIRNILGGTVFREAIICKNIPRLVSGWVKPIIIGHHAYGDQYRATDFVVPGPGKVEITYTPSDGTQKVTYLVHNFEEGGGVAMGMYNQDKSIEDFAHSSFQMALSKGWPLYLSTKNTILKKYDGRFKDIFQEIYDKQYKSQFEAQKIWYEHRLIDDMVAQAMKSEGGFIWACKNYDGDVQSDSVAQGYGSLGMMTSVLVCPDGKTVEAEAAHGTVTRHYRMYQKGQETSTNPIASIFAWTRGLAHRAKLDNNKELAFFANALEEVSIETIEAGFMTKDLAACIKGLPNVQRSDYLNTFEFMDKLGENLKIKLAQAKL
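IDH1-R132H (0.5 ug/mL dispensed) in pH 7.5 Tris buffer was preincubated 30 min with compound, then given a substrate mix of 0.016 mM NADPH and 2 mM alpha-KG for 80 min at room temperature; remaining NADPH was read by diaphorase/resazurin fluorescence.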
GLP-1R agonist: qHTS of GLP-1 Receptor Agonists. Glucagon-like peptide 1 receptor (Homo sapiens), P43220. HEK293 GLP-1R CRE-luciferase, luminescence, 4-6 h; cells express a hypersensitive GLP-1R form. Potency, µM (doses to about 45.6 µM), most hits filed as activators. actives 0.007% (n = 380,000)
GLP-1R inv ag: qHTS of GLP-1 Receptor Inverse Agonists (Inhibition Mode); actives 1.6% (n = 410,000); Glucagon-like peptide 1 receptor (Homo sapiens), P43220; Potency, µM (titrated, usually from 38.3 µM), actives largely listed as inhibitors; HEK293 GLP-1R CRE-luciferase, luminescence, 24 h; GLP-1R form is constitutively active; also: nearly all actives have a fitted effect of over 55% in size
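Luminescence readout: a drop in cAMP-driven luciferase signal flags inverse agonism at a constitutively active GLP-1R stably expressed in HEK293. Compound exposure lasted 24 hr at 37 deg C, 5% CO2.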
GLP1R cytotox: qHTS of GLP-1 Receptor Inverse Agonists: Cytotox Screen; HEK293 cAMP-luciferase reporter cells, luminescence, 24 h; Potency, µM (series often up to 38.3 µM), hits mostly inhibitors; actives 0.13% (n = 410,000);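 also: loss of luciferase light is scored as toxicity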
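Cells in DMEM/10% Nu serum/1% pen-strep, 1536-well format. Pre-incubated 12 h, dosed with 23 nL compound, incubated a further 24 h. Luciferase detection, 12 min at room temp, luminescence.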
A number is an active result; . = inactive; ? = inconclusive; / = no result given; ! = not confirmed by another sample; [ ] = another dose, or the depositor's remark. The list is not random: actives were taken first. Their share in the collection is about 1.7%. Unless noted, calls follow the shape of the dose curve; as a rule, active = well fitted curve in the direction sought with a large enough effect; inconclusive = small, poorly fitted or top-dose-only effect, or another doubt; inactive = no such curve, though single readings can be large; an effect the other way counts as inactive or inconclusive.

SMILES	LDHA block	PTHR1 ag	mIDH1 inhibitor	GLP-1R agonist	GLP-1R inv ag	GLP1R cytotox
CCOc1ccc2nc(NS(=O)(=O)c3cccs3)sc2c1	.	.	.	.	.	.
Fc1ccccc1/C=N/Nc1ncnc2ccccc12	.	.	.	.	?	?
O=C(c1cc(-c2ccc(Br)cc2)nc2ccccc12)N1CCC1	.	.	.	.	?	.
OC(CNc1ccccc1)Cn1ccc2ccccc21 (stereo unspecified)	.	.	.	.	11µM	.
O=S(=O)(c1ccccc1)N1N=C(c2cccs2)CC1c1ccc(F)cc1 (stereo unspecified)	.	.	.	.	?	.
Cc1oc(-c2nc(C#N)c(N(C)Cc3ccccc3)o2)cc1S(=O)(=O)N1CCOCC1	.	/	/	/	/	/
CCc1ccc(CN2CCc3nc(N4CCN(CC)CC4)ncc3C2)cc1	.	.	.	/	5.01µM	.
Cc1noc(NS(=O)(=O)c2ccc(NC(=O)c3nn(-c4ccc(F)cc4)ccc3=O)cc2)c1C	.	.	.	.	.	.
CC(C)NC(=S)N/N=C/C1=CCC2CC1C2(C)C (stereo unspecified)	.	.	.	.	8.91µM	?
O=C(Nc1cccc(NC(=O)c2ccccc2Cl)c1)c1ccc(F)cc1	.	.	.	.	?	.
O=C1/C(=C/c2ccccc2)SC(=S)N1CCCC(=O)N1CCCCC1CCO (stereo unspecified)	.	.	.	.	5µM	.
O=C(CC(=O)Nc1ccccc1F)Nc1ccccc1F	.	.	.	.	.	.
CCOc1ccc2nc(S(N)(=O)=O)sc2c1	-80	.	.	.	.	.
CC(C)(C)c1cc(C(=O)N/N=C/c2ccc(O)cc2)n(-c2ccccc2)n1	.	.	.	.	2µM	.
Cc1cc(C(=O)COC(=O)c2ccc(O)cc2)c(C)n1Cc1ccco1	.	.	.	.	?	.
CCCCCCC1CC[S+](c2cc(O)ccc2O)CC1 (stereo unspecified)	.	/	/	/	/	/
CCOC(=O)c1sc(NC(=S)NC(=O)CC(C)C)cc1C	.	.	.	.	10µM	?
CCC(C)n1c(SCC(=O)Nc2cc(C(C)(C)C)nn2-c2ccccc2)nc2ccccc2c1=O (stereo unspecified)	.	.	.	.	11µM	.
Fc1ccc(N2N=C(c3cccs3)CC2c2ccccc2)cc1 (stereo unspecified)	.	.	.	.	11µM	.
O=C(Oc1csc(=S)n1C(=O)c1ccccc1)c1ccccc1	.	.	.	.	.	.
Cc1ccc(-c2[nH]ncc2/C=C(\C#N)C(=O)NC2CCCCC2)cc1	.	.	.	.	7.9µM	.
Fc1ccc(-n2ncc3c(NC4CCCCC4)ncnc32)cc1	.	/	/	/	/	/
O=C(Nc1ccccc1N1CCCC1)C1CCN(S(=O)(=O)c2ccccc2C(F)(F)F)CC1	.	.	.	.	?	.
CCOC(=O)C1=C(CNCc2ccc(C)cc2)NC(=O)NC1c1ccc(OC)cc1 (stereo unspecified)	.	.	.	.	13µM	?
COc1cc(/C=C/C(=O)c2ccc(C)c([N+](=O)[O-])c2)cc(OC)c1O	.	.	.	.	10µM	.
SMILES	LDHA block	PTHR1 ag	mIDH1 inhibitor	GLP-1R agonist	GLP-1R inv ag	GLP1R cytotox
CNc1nc(Nc2ccc(C)c(C)c2)c2cnn(C)c2n1	.	/	/	/	/	/
Cc1[nH]c2ccc(F)cc2c1CCN(Cc1ccncc1)C(=S)NC(C)(C)C	.	/	/	/	/	/
O=C(Nc1ccc(F)cc1F)c1ccn(Cn2nnc(-c3ccccc3)n2)n1	.	/	/	/	/	/
O=C(Nc1cccc2c1CCCC2)c1cc([N+](=O)[O-])ccc1Cl	.	.	.	.	3.2µM	?
CCN1C(=O)C(CC(=O)Nc2ccc(F)cc2)N(Cc2ccco2)C1=S (stereo unspecified)	.	.	.	.	.[7.66 µM]	.[7.66 µM]
O=C(/C=C/c1ccc(S(=O)(=O)N2CCOCC2)cc1)NCc1ccc(Cl)cc1	.	.	.	.	3.5µM	.
Cc1ccccc1/C=C/C12NC(=O)CN1c1ccccc1C2(C)C (stereo unspecified)	.	.	.	.	?	.
c1ccc2c(c1)CCN(c1nc(CN3CCOCC3)nc3sc4c(c13)CCCC4)C2	.	.	.	.	8.91µM	.
C=CCOc1ccc(Br)cc1/C=C(/C#N)C(=O)Nc1ccccc1C(F)(F)F	.	/	/	/	/	/
Cc1ccccc1C(=O)c1cccn1CC(=O)NCCCN1CCc2ccccc2C1	.	.	.	.	10µM	.
O=S(=O)(c1ccc(Cl)c(Cl)c1)c1snnc1-c1ccccc1	.	.	.	.	7.1µM	?
Cn1c(=O)c2c(nc(N)n2CC(O)COc2ccccc2)n(C)c1=O (stereo unspecified)	.	/	/	/	/	/
C[C@@H]1CN([C@H](C)CO)C(=O)CCCn2cc(nn2)CO[C@H]1CN(C)S(=O)(=O)c1ccc2ccccc2c1	-34	.	.	.	.	.
c1ccc(-c2ccc(-c3cnc4n3CCCCC4)cc2)cc1	.	.	.	.	5µM	?
CCN(CC)S(=O)(=O)c1ccc2c(c1)c(=O)c(C(=O)N1CCN(c3ccccc3OC)CC1)cn2C	.	.	.	.	.	.
Cc1ccc(-c2ccccc2)nc1C	.	/	/	/	/	/
O=[N+]([O-])c1cccc(NNS(=O)(=O)c2ccccc2F)c1	.	.	.	.	6.3µM	.
